CF NFkB block: cystic fibrosis NF-kB activation inhibition | KKLEB NF-kB-GFP reporter, PAF-induced, GFP fluorescence overnight | inhibition, % at 5 µM | actives 0.86% (n = 360,000);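 active = at least 50% inhibition at 5 µM, scaled per plate between neutral and stimulator controls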;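 note: PAF is a Pseudomonas aeruginosa culture filtrate used as stimulus; plate controls were PAF-stimulated DMSO wells for no effect and unstimulated DMSO wells for full effect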
HIF-2a block: inhibitors of HIF-2a | inhibition, % at 18.8 µM | actives 0.72% (n = 360,000) | 786-0 RCC cells HIF-2a reporter, luciferase luminescence, overnight;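 active = inhibition of the luminescence signal of 40% or more relative to plate controls, in a single-dose primary screen at 18.75 µM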
Mdm2-MdmX inh: human Mdm2/MdmX binding inhibition; O15151+Q00987; SaOS-2 split-luciferase Mdm2/MdmX complementation, luminescence; inhibition, % at 8 µM; actives 3% (n = 330,000); AID 485346;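 active = inhibition of at least 50% at 8 µM in the primary screen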
Peg3 promoter: Peg3 promoter activity inhibition; inhibition, % at 20 µM; AID 588405; HeLa PEG-Prom luciferase reporter, luminescence, overnight; actives 1.7% (n = 360,000);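 active = inhibition of at least 50% at 20 µM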
KKLEB cytotox: counter-screen for CF NF-kB inhibitors: cytotoxicity. KKLEB CF airway cells viability, ATPlite luminescence, overnight; active compounds read low; cells stimulated with P. aeruginosa culture filtrate. activity change (cytotoxicity), % at 5 µM. actives 0.36% (n = 360,000);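 active = corrected activity change at or below -50% at 5 µM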
ABHD5-PLIN5 inh: ABHD5-PLIN5 protein interaction inhibition. Q00G26+Q8WTS1. Split G. princeps luciferase complementation, luminescence, 4 h. inhibition, % at 4 µM. actives 0.78% (n = 360,000). AID 602281;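 active = inhibition above the mean inhibition across every tested compound plus 3 SD, cut at about 22% in these data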;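 note: 0% = DMSO only wells and the 100% control is not disclosed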
Target sequence (Q00G26 whole entry, looked up): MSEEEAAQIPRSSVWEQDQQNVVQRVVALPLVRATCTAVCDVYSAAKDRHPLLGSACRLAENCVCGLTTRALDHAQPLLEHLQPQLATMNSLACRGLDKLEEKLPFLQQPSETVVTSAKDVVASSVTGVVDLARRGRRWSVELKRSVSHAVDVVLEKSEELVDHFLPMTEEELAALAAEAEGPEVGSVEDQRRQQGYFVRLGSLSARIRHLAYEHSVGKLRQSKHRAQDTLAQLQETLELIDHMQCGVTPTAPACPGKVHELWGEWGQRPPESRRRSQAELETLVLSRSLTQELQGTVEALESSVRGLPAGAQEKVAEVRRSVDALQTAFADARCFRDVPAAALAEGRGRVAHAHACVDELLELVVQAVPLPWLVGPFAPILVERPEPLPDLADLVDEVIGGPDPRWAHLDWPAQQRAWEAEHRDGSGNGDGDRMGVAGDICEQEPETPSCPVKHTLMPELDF
Target sequence (Q8WTS1 whole entry, looked up): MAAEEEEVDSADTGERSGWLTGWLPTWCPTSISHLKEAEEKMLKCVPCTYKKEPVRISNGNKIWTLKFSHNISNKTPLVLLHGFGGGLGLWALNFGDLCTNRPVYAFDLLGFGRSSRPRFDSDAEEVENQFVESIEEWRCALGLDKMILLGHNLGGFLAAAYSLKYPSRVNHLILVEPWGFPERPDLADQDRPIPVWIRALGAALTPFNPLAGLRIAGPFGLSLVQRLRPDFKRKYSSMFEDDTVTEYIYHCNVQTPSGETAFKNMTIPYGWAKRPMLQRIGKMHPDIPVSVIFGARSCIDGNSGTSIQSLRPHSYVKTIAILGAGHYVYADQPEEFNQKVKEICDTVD
Mdm2-MdmX conf: human Mdm2/MdmX binding inhibition, confirmed. shares compounds with Mdm2-MdmX inh. luminescent assay. inhibition, % at 8 µM. actives 55% (n = 10,000). AID 489028; in the data active = inhibition above about 40%
FLuc counter: inhibits full-length luciferase, flagging false Mdm2/MdmX hits; SaOS-2 full-length luciferase counterscreen, luminescence; shares compounds with Mdm2-MdmX inh; AID 504607; actives 77% (n = 6,200); inhibition, % at 8 µM;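 active = mean inhibition at 8 µM reaching about 37%, which flags the compound as non-specific, limit read from the data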;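 note: p53-null SaOS-2 cells with luciferase driven by a doxycycline-inducible promoter; compound on cells about two nights before reading with doxycycline added after day one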
An asterisk follows results filed as active. A selection: hits, their analogues and other compounds. The true share with any hit is near 4.6%.

What do the screens show for `Cc1cn([C@H]2C[C@H](O)[C@@H](/C=C/C(=O)NCc3ccco3)O2)c(=O)[nH]c1=O`?
CF NFkB block: 4; HIF-2a block: 19; Peg3 promoter: 14; KKLEB cytotox: -7; ABHD5-PLIN5 inh: 5

Results for COC(=O)CCC(C(=O)CN1C(=O)c2ccccc2C1=O)N1C(=O)c2ccccc2C1=O (stereo not drawn) ?
CF NFkB block: 2; HIF-2a block: 4; Peg3 promoter: -2; KKLEB cytotox: -4; ABHD5-PLIN5 inh: -5

How did Cc1cc(C)nc(N/N=C/c2cc(Br)ccc2O)n1 do in these assays?
CF NFkB block: -28; HIF-2a block: -152; Mdm2-MdmX inh: 75*; Peg3 promoter: -32; KKLEB cytotox: 0; ABHD5-PLIN5 inh: -6; Mdm2-MdmX conf: 76*; FLuc counter: 26

How did CC(C)(C)c1ccc(C(=O)NCCC(=O)Nc2ccc3c(c2)OCCO3)cc1 do in these assays?
CF NFkB block: -18; HIF-2a block: -26; Mdm2-MdmX inh: 35; Peg3 promoter: -12; KKLEB cytotox: 16; ABHD5-PLIN5 inh: -9

How did CN(CC(=O)Nc1ccc(Cl)cc1)C(=O)CNC(=O)Cc1cccc2ccccc12 do in these assays?
CF NFkB block: -17; HIF-2a block: -4; Mdm2-MdmX inh: 5; Peg3 promoter: -4; KKLEB cytotox: -7; ABHD5-PLIN5 inh: -2

What do the screens show for `O=C1c2cccc3c([N+](=O)[O-])ccc(c23)C(=O)N1c1ccccn1`?
CF NFkB block: -25; HIF-2a block: 26; Mdm2-MdmX inh: 96*; Peg3 promoter: 94*; KKLEB cytotox: -2; ABHD5-PLIN5 inh: 6; Mdm2-MdmX conf: 63*; FLuc counter: 15

Results for CN1CCN(c2nc(-c3ccc(C(C)(C)C)cc3)nc3ccccc23)CC1 ?
CF NFkB block: 21; HIF-2a block: -43; Mdm2-MdmX inh: 50*; Peg3 promoter: -66; KKLEB cytotox: -38; ABHD5-PLIN5 inh: 5; Mdm2-MdmX conf: 48*; FLuc counter: 173*

How did CCOc1ccc(N2CC(C(=O)Nc3ccc(S(=O)(=O)Nc4nccs4)cc3)CC2=O)cc1 (stereo not drawn) do in these assays?
CF NFkB block: -2; HIF-2a block: 13; Mdm2-MdmX inh: -34; Peg3 promoter: 11; KKLEB cytotox: 2; ABHD5-PLIN5 inh: -3

How did CC[N+]1=C(C)C(C)(C)c2cc(C)ccc21 do in these assays?
CF NFkB block: -6; HIF-2a block: -3; Mdm2-MdmX inh: 81*; Peg3 promoter: 7; KKLEB cytotox: 2; ABHD5-PLIN5 inh: 4; Mdm2-MdmX conf: 62*; FLuc counter: 28

What do the screens show for `O=C(NCCCc1ccccc1)c1c(O)nc2sccn2c1=O`?
CF NFkB block: -14; HIF-2a block: -17; Mdm2-MdmX inh: 75*; Peg3 promoter: 26; KKLEB cytotox: 6; ABHD5-PLIN5 inh: -5; Mdm2-MdmX conf: 57*; FLuc counter: 52*

What do the screens show for `C=CCn1c(COc2ccccc2F)nnc1SCC(=O)Nc1cc2oc3ccccc3c2cc1OC`?
CF NFkB block: 0; HIF-2a block: 19; Mdm2-MdmX inh: 54*; Peg3 promoter: 33; KKLEB cytotox: -4; ABHD5-PLIN5 inh: 16; Mdm2-MdmX conf: 33

Results for Oc1ccc(N=Nc2ccc3c(c2)OCCO3)c2ncccc12 ?
CF NFkB block: -22; HIF-2a block: 4; Mdm2-MdmX inh: 98*; Peg3 promoter: -34; KKLEB cytotox: -3; ABHD5-PLIN5 inh: 15; Mdm2-MdmX conf: 87*; FLuc counter: 26

Results for COc1ccc(-c2c(C#Cc3ccsc3)c3cc(-c4cccc5[nH]ccc45)ccc3n2C)cc1 ?
CF NFkB block: -6; HIF-2a block: -3; Mdm2-MdmX inh: 14; Peg3 promoter: -4; KKLEB cytotox: 1; ABHD5-PLIN5 inh: -1

Results for Cc1nn(-c2ccccc2)c(Cl)c1/C=C1\C(=O)N(C)C(=S)N1C ?
CF NFkB block: 3; HIF-2a block: 10; Mdm2-MdmX inh: 2; Peg3 promoter: 16; KKLEB cytotox: -3; ABHD5-PLIN5 inh: -4

How did CC(C)Oc1ccccc1C1CC(=O)Nc2cc3c(cc21)OCO3 (stereo not drawn) do in these assays?
CF NFkB block: 31; HIF-2a block: 30; Mdm2-MdmX inh: 70*; Peg3 promoter: 20; KKLEB cytotox: -25; ABHD5-PLIN5 inh: -2; Mdm2-MdmX conf: 61*; FLuc counter: 84*

How did N#Cc1ccc(C(=O)Nc2nc3ccccc3[nH]2)cc1 do in these assays?
CF NFkB block: 14; HIF-2a block: -187; Mdm2-MdmX inh: -46; Peg3 promoter: -279; KKLEB cytotox: 1; ABHD5-PLIN5 inh: -6

Results for O=C(c1ccc(NS(=O)(=O)c2ccc3[nH]c(=O)[nH]c3c2)cc1)N1CCCC(C(F)(F)F)C1 (stereo not drawn) ?
CF NFkB block: -10; HIF-2a block: 3; Mdm2-MdmX inh: -3; Peg3 promoter: -8; KKLEB cytotox: 14; ABHD5-PLIN5 inh: -4

How did COc1cc(C2NCC(c3ccc(Cl)cc3Cl)c3c2[nH]c2ccccc32)cc(OC)c1OC (stereo not drawn) do in these assays?
CF NFkB block: -1; HIF-2a block: -16; Mdm2-MdmX inh: 61*; Peg3 promoter: 36; KKLEB cytotox: 2; ABHD5-PLIN5 inh: -2; Mdm2-MdmX conf: 10

What do the screens show for `CCOc1cc(CNS(=O)(=O)c2ccc3c(c2)CC(=O)N3C)cc(OCC)c1OCC`?
CF NFkB block: -5; HIF-2a block: 1; Mdm2-MdmX inh: 9; Peg3 promoter: 9; KKLEB cytotox: 17; ABHD5-PLIN5 inh: 0

How did CC(C)(C)OC(=O)N1CCC(NC(=O)c2[nH]cnc2C(=O)Nc2ccc(Cl)cc2)CC1 do in these assays?
CF NFkB block: -18; HIF-2a block: 3; Mdm2-MdmX inh: 52*; Peg3 promoter: 32; KKLEB cytotox: 0; ABHD5-PLIN5 inh: 16; Mdm2-MdmX conf: 53*; FLuc counter: 53*

How did COc1cccc(NC(=O)c2nnn(CC(=O)Nc3cc(C)cc(C)c3)c2N)c1 do in these assays?
CF NFkB block: 18; HIF-2a block: 7; Mdm2-MdmX inh: 74*; Peg3 promoter: 20; KKLEB cytotox: -16; ABHD5-PLIN5 inh: 8; Mdm2-MdmX conf: 4

Results for CCn1cc(C(=O)NC2CCCc3c2cnn3-c2cccc(C)c2C)cn1 (stereo not drawn) ?
CF NFkB block: 18; HIF-2a block: -17; Mdm2-MdmX inh: 84*; Peg3 promoter: 12; KKLEB cytotox: -8; ABHD5-PLIN5 inh: -1; Mdm2-MdmX conf: 92*; FLuc counter: 37*
